Where “and” joins values, the source holds several entries; their conditions need not be identical. Equal entries are not always repeated. A structure can be active in one record and inactive in another. Calls of active or inactive are those of the source. The calls were made as follows: active = hit-call score of the fitted dose curve at least 0.9, where 1 is the maximum; inactive = score below 0.9.
Columns and labels:
[1] = read-out: Thrombomodulin, THBD (gene 7056); test: BSK_CASM3C_Thrombomodulin: BioMAP Diversity Plus: CASM3C Assay for Thrombomodulin Biomarker Activity (AID 2283051); details: primary human coronary artery smooth muscle cells; actives raise or lower the signal;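 also: thrombomodulin protein level measured by ELISA 24 h after dosing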
[2] = read-out: Tissue Factor, F3 (gene 2152); test: BSK_CASM3C_TissueFactor: BioMAP Diversity Plus: CASM3C Assay for Tissue Factor Biomarker Activity (AID 2283052); details: primary human coronary artery smooth muscle cells; actives raise or lower the signal;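 also: cell surface tissue factor protein level read by ELISA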
[3] = read-out: Interferon-gamma inducible Protein 10 (IP10), CXCL10 (gene 3627); test: BSK_hDFCGF_IP10: BioMAP Diversity Plus: hDFCGF Assay for Interferon-gamma inducible Protein 10 (IP10) Biomarker Activity (AID 2283053); details: primary human foreskin fibroblasts; actives raise or lower the signal
In short: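 IP-10 levels, quantified by ELISA, are taken from human foreskin fibroblast cultures 24 h after chemical treatment, with DMSO serving as negative control and baseline for bidirectional analysis.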

[4] = read-out: Urokinase-type plasminogen activator receptor (uPAR), PLAUR (gene 5329); test: BSK_CASM3C_uPAR: BioMAP Diversity Plus: CASM3C Assay for Urokinase-type plasminogen activator receptor (uPAR) Biomarker Activity (AID 2283054); details: primary human coronary artery smooth muscle cells; actives raise or lower the signal;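 also: cell-surface uPAR protein level quantified by ELISA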
[5] = read-out: Vascular cell adhesion molecule 1 (VCAM1), VCAM1 (gene 7412); test: BSK_CASM3C_VCAM1: BioMAP Diversity Plus: CASM3C Assay for Vascular cell adhesion molecule 1 (VCAM1) Biomarker Activity (AID 2283055); details: primary human coronary artery smooth muscle cells; actives raise or lower the signal;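 also: VCAM-1 protein level quantified by ELISA on the cells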
[6] = read-out: Collagen III, COL3A1 (gene 1281); test: BSK_hDFCGF_CollagenIII: BioMAP Diversity Plus: hDFCGF Assay for Collagen III Biomarker Activity (AID 2283056); details: primary human foreskin fibroblasts; actives raise or lower the signal
In short: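 Human foreskin fibroblast primary cultures sampled 24 h after dosing; Collagen III quantified by ELISA. Signal fitted bidirectionally against DMSO baseline.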

[7] = read-out: Epidermal growth factor receptor (EGFR), EGFR (gene 1956); test: BSK_hDFCGF_EGFR: BioMAP Diversity Plus: hDFCGF Assay for Epidermal growth factor receptor (EGFR) Biomarker Activity (AID 2283057); details: primary human foreskin fibroblasts; actives raise or lower the signal
In short: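 Measured by ELISA: EGFR levels on primary human foreskin fibroblasts 24 h after chemical treatment, analysed relative to DMSO with bidirectional fitting.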

[8] = read-out: Interleukin-8 (IL8), CXCL8 (gene 3576); test: BSK_hDFCGF_IL8: BioMAP Diversity Plus: hDFCGF Assay for Interleukin-8 (IL8) Biomarker Activity (AID 2283058); details: primary human foreskin fibroblasts; actives raise or lower the signal
In short: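 Primary human foreskin fibroblasts (hDFCGF system) dosed with chemical; IL-8 measured by ELISA 24 hours later. Bidirectional curve fitting relative to DMSO baseline; cytotoxicity tracked in parallel cultures by SRB total protein staining.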

[9] = BSK_hDFCGF_Proliferation: Cell Proliferation Assessment in the BioMAP Diversity Plus: hDFCGF Assay (AID 2283059); details: primary human foreskin fibroblasts;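 also: curves fitted for both rise and fall of signal versus DMSO baseline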
In short: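 Sub-confluent human foreskin fibroblast cultures receive test chemical […]. Relative cell number is quantified by sulforhodamine B staining (0.1%, after 10% TCA fixation) at 560 nm, with bidirectional fitting referenced to DMSO.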

[10] = read-out: Macrophage colony-stimulating factor (MCSF), CSF1 (gene 1435); test: BSK_hDFCGF_MCSF: BioMAP Diversity Plus: hDFCGF Assay for Macrophage colony-stimulating factor (MCSF) Biomarker Activity (AID 2283060); details: primary human foreskin fibroblasts; actives raise or lower the signal
In short: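 Human foreskin fibroblast primary cultures; M-CSF measured by ELISA 24 hours after chemical dosing. Bidirectional fitting relative to DMSO, with overt cytotoxicity tracked by parallel SRB total-protein staining (0.1% SRB, 10% TCA fixation, 560 nm).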

[11] = read-out: TIMP metallopeptidase inhibitor 1 (TIMP1), TIMP1 (gene 7076); test: BSK_hDFCGF_TIMP1: BioMAP Diversity Plus: hDFCGF Assay for TIMP metallopeptidase inhibitor 1 (TIMP1) Biomarker Activity (AID 2283062); details: primary human foreskin fibroblasts; actives raise or lower the signal
In short: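 Human foreskin fibroblast primary cultures dosed for 24 h; secreted/surface TIMP-1 quantified by ELISA. Bidirectional curve fitting against DMSO baseline; cytotoxicity tracked in parallel cultures by SRB total-protein staining.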

[12] = read-out: Matrix Metallopeptidase 1 (MMP1), MMP1 (gene 4312); test: BSK_hDFCGF_MMP1: BioMAP Diversity Plus: hDFCGF Assay for Matrix Metallopeptidase 1 (MMP1) Biomarker Activity (AID 2283064); details: primary human foreskin fibroblasts; actives raise or lower the signal
In short: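 Primary human foreskin fibroblasts in the hDFCGF system were dosed with test chemical, and MMP1 was measured by ELISA 24 h later. Values come from bidirectional curve fitting against the DMSO baseline.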

[13] = read-out: Vascular cell adhesion molecule 1 (VCAM1), VCAM1 (gene 7412); test: BSK_hDFCGF_VCAM1: BioMAP Diversity Plus: hDFCGF Assay for Vascular cell adhesion molecule 1 (VCAM1) Biomarker Activity (AID 2283065); details: primary human foreskin fibroblasts; actives raise or lower the signal;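 as to AC50: VCAM-1 protein level quantified by ELISA after 24 h chemical exposure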
In short: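 Human foreskin fibroblast primary cells dosed with chemical, VCAM-1 measured by ELISA at 24 h. Bidirectional curve fitting relative to DMSO as negative control/baseline.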

[14] = read-out: Plasminogen activator inhibitor-1 (PAI1), SERPINE1 (gene 5054); test: BSK_hDFCGF_PAI1: BioMAP Diversity Plus: hDFCGF Assay for Plasminogen activator inhibitor-1 (PAI1) Biomarker Activity (AID 2283066); details: primary human foreskin fibroblasts; actives raise or lower the signal
In short: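 PAI-1 levels, determined by ELISA, served as the endpoint in human foreskin fibroblast cultures exposed to compound for 24 h, with DMSO as baseline.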

[15] = read-out: Intercellular Adhesion Molecule 1 (ICAM1), ICAM1 (gene 3383); test: BSK_KF3CT_ICAM1: BioMAP Diversity Plus: KF3CT Assay for Intercellular Adhesion Molecule 1 (ICAM1) Biomarker Activity (AID 2283067); details: primary human keratinocytes with fibroblasts; actives raise or lower the signal
In short: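 Human keratinocyte–foreskin fibroblast co-culture was treated for 24 h. Cell-surface ICAM-1 was quantified by ELISA, fitted bidirectionally relative to DMSO. Cytotoxicity was checked in parallel cultures by SRB total-protein staining.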

[16] = read-out: Interferon-gamma inducible Protein 10 (IP10), CXCL10 (gene 3627); test: BSK_KF3CT_IP10: BioMAP Diversity Plus: KF3CT Assay for Interferon-gamma inducible Protein 10 (IP10) Biomarker Activity (AID 2283068); details: primary human keratinocytes with fibroblasts; actives raise or lower the signal
In short: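 ELISA read-out of IP-10 after 24 h chemical dosing of human skin primary co-culture (keratinocytes, foreskin fibroblasts). Gain or loss of signal relative to DMSO, bidirectional curve fit.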

[17] = BSK_KF3CT_SRB: Viability Assessment in the BioMAP Diversity Plus: KF3CT Assay (AID 2283069); details: primary human keratinocytes with fibroblasts;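 also: total protein by sulforhodamine B staining as a cytotoxicity measure; read 24 h after compound addition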
In short: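 Human primary keratinocyte plus foreskin fibroblast co-culture exposed to chemicals for 24 h. Total protein measured by 0.1% sulforhodamine B staining after 10% TCA fixation, read at 560 nm; bidirectional fitting versus DMSO baseline.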

[18] = read-out: Interleukin-1 alpha (IL1a), IL1A (gene 3552); test: BSK_KF3CT_IL1a: BioMAP Diversity Plus: KF3CT Assay for Interleukin-1 alpha (IL1a) Biomarker Activity (AID 2283070); details: primary human keratinocytes with fibroblasts; actives raise or lower the signal
In short: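 Human keratinocyte plus foreskin fibroblast primary co-culture, sampled 24 h after chemical dosing. IL-1a measured by ELISA; responses fitted bidirectionally against DMSO baseline (negative control), so gain or loss of signal both count.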

[19] = read-out: Monokine induced gamma interferon (MIG), CXCL9 (gene 4283); test: BSK_hDFCGF_MIG: BioMAP Diversity Plus: hDFCGF Assay for Monokine induced gamma interferon (MIG) Biomarker Activity (AID 2283063); details: primary human foreskin fibroblasts; actives raise or lower the signal
In short: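 MIG/CXCL9 measured by ELISA 24 h after dosing primary human skin fibroblasts. Activity fitted in both directions against DMSO controls. Cytotoxicity was checked in parallel cultures by SRB staining read at 560 nm.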

Measured: AC50

ClC1C(Cl)C(Cl)C(Cl)C(Cl)C1Cl (stereo unspecified)
inactive: [1] | [2] | [3] | [4] | [5] | [6] | [7] | [8] | [9] | [10] | [11] | [12] | [13] | [14] | [15] | [16] | [17] | [18]
active: [3] 32.2 µM | [4] 29 µM | [5] 32.2 µM and 32.4 µM | [6] 20 µM | [9] 28.1 µM and 24.6 µM

CNC(=O)/C=C(\C)OP(=O)(OC)OC
inactive: all assays above

CCOCN(C(=O)CCl)c1c(C)cccc1CC
inactive: [2] | [4] | [7] | [8] | [11] | [15] | [17] | [18]
active: [1] 16.8 µM | [3] 20 µM | [5] 20 µM | [6] 8.23 µM | [9] 14.5 µM | [10] 9.55 µM | [19] 22.8 µM | [12] 5.13 µM | [13] 3.54 µM | [14] 21.8 µM | [16] 23.6 µM

Reference: PubChem BioAssay (EPA / NIEHS)
